# Experimental data reported in PubChem BioAssay AID720597 (Broad Institute, 2013).
# Measured potencies and affinities stand elsewhere. Values without a mark were called inactive.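 The calls were made as follows: active = fitted half-maximal dose no more than twice the top valid tested dose, for compounds that lower signal; inconclusive = fit invalid, or curve flat with activity between -70 and -30; inactive = potency past limit, curve flat within ±30, or signal increasing.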
# Biological target: NAD-dependent protein deacylase sirtuin-5, mitochondrial (Homo sapiens) (UniProt Q9NXA8)
# Sequence (Q9NXA8 whole entry, looked up): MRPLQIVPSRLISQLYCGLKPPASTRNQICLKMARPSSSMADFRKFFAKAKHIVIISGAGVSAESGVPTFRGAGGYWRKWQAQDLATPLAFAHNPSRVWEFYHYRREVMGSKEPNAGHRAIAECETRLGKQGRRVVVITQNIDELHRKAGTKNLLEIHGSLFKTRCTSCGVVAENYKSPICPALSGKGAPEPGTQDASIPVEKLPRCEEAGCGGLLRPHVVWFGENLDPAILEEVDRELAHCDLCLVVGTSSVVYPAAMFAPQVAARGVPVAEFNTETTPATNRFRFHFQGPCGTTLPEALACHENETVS
# Assay: SIRT5 deacylase inhibitors, dose response, biochemical, fluorescence imaging, cherry-pick, set 6 (AID 720597);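 also: lower AMC signal can also come from blocking the trypsin step; 0% = median of neutral control wells and -100% = median of positive control wells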
# Details: Purified SirT5, succinyl-peptide-AMC/trypsin fluorescence; series mostly up to 15 µM; activity change, negative = inhibition: at the top concentration
row,SMILES,"activity change, negative = inhibition"
1,COc1ccc(S(=O)(=O)N(C)C[C@@H]2OCCCC[C@H](C)Oc3ccc(NS(=O)(=O)c4ccc(F)cc4)cc3C(=O)N([C@@H](C)CO)C[C@@H]2C)cc1,-4.84%
2,C[C@@H]1CN([C@@H](C)CO)S(=O)(=O)c2ccc(C#Cc3ccccc3F)cc2O[C@@H]1CN(C)C(=O)c1ccc2c(c1)OCO2,-22.3%
3,CCNC(=O)C[C@H]1CC[C@H]2[C@@H](COC[C@@H](O)CN2C(=O)Nc2ccc(C(F)(F)F)cc2)O1,-19.6%
4,CCC(=O)N(C)C[C@@H]1[C@@H](c2ccc(-c3ccccc3F)cc2)[C@H](CO)N1C(C)=O,-1.46%
5,O=C(CCN1CCCCC1)N[C@@H]1CC[C@H](CC(=O)N2CCC(Cc3ccccc3)CC2)O[C@@H]1CO,-14.1%
6,COc1ccc(NC(=O)N(C)C[C@@H]2Oc3ccc(NS(=O)(=O)c4ccc(F)cc4)cc3C(=O)N([C@@H](C)CO)C[C@@H]2C)cc1,-16.2%
7,CNC[C@@H]1Oc2ccc(NC(=O)Nc3ccc(F)cc3)cc2CC(=O)N([C@@H](C)CO)C[C@@H]1C,12.6%
8,COc1ccc(S(=O)(=O)N(C)C[C@H]2Oc3ccc(NC(=O)NC4CCCCC4)cc3C(=O)N([C@H](C)CO)C[C@@H]2C)cc1,1.57%
9,C[C@@H]1CN([C@H](C)CO)C(=O)c2c(c3ccccc3n2C)-c2ccccc2CO[C@@H]1CN(C)S(=O)(=O)c1ccc(Cl)cc1,-23.3%
10,C[C@@H]1CN([C@@H](C)CO)S(=O)(=O)c2ccc(C#Cc3ccc(F)cc3)cc2O[C@H]1CN(C)S(=O)(=O)c1ccc(F)cc1,-1.34%
11,COc1ccc([Si](C)(C)[C@@H]2[C@@H](CCO)O[C@]3(C(=O)N(Cc4cccc(NC(C)=O)c4)c4ccccc43)[C@H]2C)cc1,-7.91%
12,C[C@H]1CN([C@@H](C)CO)C(=O)c2ccccc2-c2ccccc2CO[C@H]1CN(C)Cc1ccc(F)cc1,-27.3% [at 16 µM]
13,C[C@@H]1CN([C@H](C)CO)C(=O)c2cc(Br)cnc2O[C@@H]1CN(C)Cc1cncnc1,-2.29% [at 13.5 µM]
14,COc1ccc(NC(=O)Nc2ccc3c(c2)C(=O)N([C@@H](C)CO)C[C@H](C)[C@@H](CN(C)Cc2ccccc2)OCCCC[C@H](C)O3)cc1,-16.4%
15,C[C@@H]1CN([C@H](C)CO)C(=O)c2cccc(NC(=O)C3CCCCC3)c2O[C@@H]1CN(C)CC1CC1,-16.1%
16,CN(C)CC#Cc1ccc([C@@H]2[C@@H](CO)N3CCCCN(C(=O)CN(C)C)C[C@H]23)cc1,-9.95%
17,Cc1noc(C)c1S(=O)(=O)N(C)C[C@@H]1OCCCC[C@@H](C)Oc2ccc(NC(=O)Nc3cccc4ccccc34)cc2C(=O)N([C@H](C)CO)C[C@@H]1C,-28%
18,C[C@H](CO)N1C[C@H](C)[C@@H](CN(C)Cc2ccc(C(=O)O)cc2)Oc2ccc(NS(=O)(=O)c3ccc(Cl)cc3)cc2C1=O,5.79%
19,C[C@H](CO)N1C[C@H](C)[C@H](CN(C)C(=O)NC2CCCCC2)Oc2ccc(NC(=O)Nc3ccccc3)cc2C1=O,-4.75%
20,COc1ccc(NC(=O)Nc2ccc3c(c2)C(=O)N([C@@H](C)CO)C[C@H](C)[C@H](CN(C)Cc2ccc(Cl)c(Cl)c2)O3)cc1,-4.73%
21,COc1cccc(C(=O)Nc2ccc3c(c2)C(=O)N(C)C[C@H](OC)[C@@H](C)CN(CCc2ccccc2)[C@@H](C)CO3)c1,-22.3%
22,Cc1ccc(S(=O)(=O)N(C)C[C@H]2Oc3ncc(-c4ccncc4)cc3C(=O)N([C@@H](C)CO)C[C@@H]2C)cc1,-4.75%
23,O=C(NCC[C@H]1CC[C@H](NS(=O)(=O)c2cccc(F)c2)[C@@H](CO)O1)C1CCOCC1,0.211%
24,C[C@@H]1CN([C@@H](C)CO)C(=O)c2cc(NS(=O)(=O)c3ccccc3)ccc2O[C@@H](C)CCCCO[C@@H]1CN(C)S(=O)(=O)c1ccc(F)cc1,-29%
25,CCN1[C@@H]2c3ccc(-c4cccc(F)c4)c(=O)n3C[C@@H]2[C@@H](CO)[C@@H]1C(=O)N[C@H](C)c1ccccc1,19.1%
26,C[C@@H]1CN([C@@H](C)CO)C(=O)c2cc(NS(=O)(=O)c3ccccc3)ccc2O[C@@H](C)CCCCO[C@@H]1CN(C)Cc1ccc(C(F)(F)F)cc1,16.1%
27,C[C@@H]1CN([C@@H](C)CO)S(=O)(=O)c2ccc(/C=C/c3ccccc3)cc2O[C@@H]1CN(C)C(=O)C1CC1,7.63%
28,C[C@@H]1CN([C@@H](C)CO)C(=O)c2cccc(NS(=O)(=O)c3ccc(F)cc3)c2O[C@H]1CN(C)C(=O)Nc1ccccc1,-19.6%
